Measured values taken from PubChem BioAssay (Tox21).
Inconclusive results are not listed. A call without a number means that no potency is given here. Active and inactive are the calls of the source. Calls come from the whole dose curve; as a rule, active = well fitted cell-killing curve with a large enough effect in the repeat runs; inconclusive = weak or mixed curves, or effect the other way; inactive = flat fitted curve, though single readings scatter.

Assay: qHTS assay to identify small molecule antagonists of the retinoid acid receptor (RAR) signaling pathway - cell viability counter screen (AID 1159551); note: nearly all actives have a fitted effect of over 35% in size
Conditions: C3RL4 cells viability, ATP luminescence (CellTiter-Glo), 6 h; series mostly up to 92.4 µM
From the text: U.S. Tox21 Program National Center for Advancing Translational Sciences [NCATS] NIH Chemical Genomics Center [NCGC] U.S. Environmental Protection Agency [EPA] National Institutes of Environmental Health Sciences [NIEHS] National Toxicology Program [NTP] U.S. Food and Drug Administration [FDA] Tox21 Assay Overview: All-trans Retinoic acid (atRA) is the potent natural metabolite of retinol and plays an important role in normal embryonic development and maintenance of cellular phenotype in adult animals. atRA is the activating ligand for the retinoic acid receptors (RARs) which form heterodimers with retinoid X receptors (RXRs) on the retinoic acid response element (RARE). Through activation of the RAR/RXRs nuclear receptors, atRA regulates the transcription of a large number of protein-coding genes and regulatory RNAs. Intracellular levels of atRA are controlled by the retinol signaling pathway (RSP) that regulates the biosynthesis and catabolism of atRA to maintain physiological levels. Chemicals that interfere with the RSP can cause abnormal intracellular levels of atRA and therefore are potential developmental toxicants. To assess compounds for the potential adverse effect on embryonic development through interfering with retinol signaling, a cell-based RARE luciferase reporter gene assay was used. C3RL4 cell line (OARSA/CFSAN/FDA, Laurel, MD) was used to screen Tox21 10K compound library for identifying inhibitors of the RSP. Also cytotoxicity was assessed by determining the viability of cells based on the quantitation of ATP.
Tox21 Assay Protocol Summary: C3RL4 cells were seeded at 1,000/well in 4 uL of assay medium into white solid 1,536-well tissue culture plates (Greiner Bio-One North America Inc. Monroe, NC) using a Multidrop Combi (Thermo Scientific, Waltham, MA) dispenser. After incubation at 37 C and 5% CO2 for an overnight, 23 nL of compounds dissolved in DMSO, positive control or DMSO only were transferred by a Pintool station (Kalypsys, San Diego, CA). One ul of 1 uM (final concentration) of Retinol was added right after the compound addition by using a Flying Reagent Dispenser (FRD) (Aurora Discovery, San Diego, CA). After 6 hr incubation at 37 C and 5% CO2, 5 uL of CellTiter-Glo reagent (Promega Corporation, Madison, WI) was added to each assay plate using an FRD. Luminescence was quantified on a ViewLux plate reader (PerkinElmer, Waltham, MA) after 30 min incubation at room temperature.

Question: Which Potency does the source give for `NC(N)=S` here?
Answer: inactive

Question: For `CN1CCCC1=O`, which Potency is on record?
Answer: inactive

Question: With `C1CCCNCC1` as the compound, how does the Potency read?
Answer: inactive

Question: With `OC1CCCCC1` as the compound, how does the Potency read?
Answer: inactive

Question: With `CCCCCNCCCCC` as the compound, how does the Potency read?
Answer: inactive

Question: For `OCC(O)CS` (stereo not given), which Potency is on record?
Answer: inactive

Question: With `COc1cc(NC(=O)CC(C)=O)c(OC)cc1Cl` as the compound, how does the Potency read?
Answer: inactive

Question: Which Potency does the source give for `O=C(NCC1CCCCN1)c1cc(OCC(F)(F)F)ccc1OCC(F)(F)F` (stereo not given) here?
Answer: inactive

Question: With `Cc1cc(CC(=O)O)n(C)c1C(=O)c1ccc(Cl)cc1` as the compound, how does the Potency read?
Answer: inactive

Question: Which Potency does the source give for `CC(=O)OCCC(C)C` here?
Answer: inactive

Question: With `CCN(CC)CCNC(=O)c1ccc(N)cc1` as the compound, how does the Potency read?
Answer: inactive

Question: With `NC(=O)NC(N)=O` as the compound, how does the Potency read?
Answer: inactive

Question: Which Potency does the source give for `CCCCCCCCCCCCCC(=O)O` here?
Answer: inactive

Question: Which Potency does the source give for `CC(=O)OC/C=C(\C)CCC=C(C)C` here?
Answer: inactive

Question: Which Potency does the source give for `CCCOCC(C)O` (stereo not given) here?
Answer: inactive

Question: For `Cc1ccccc1C=O`, which Potency is on record?
Answer: inactive

Question: Which Potency does the source give for `Brc1ccc(Oc2ccc(Br)cc2)cc1` here?
Answer: inactive

Question: Which Potency does the source give for `CCc1cccc(O)c1` here?
Answer: inactive

Question: With `CC(COCC(C)OC(=O)c1ccccc1)OC(=O)c1ccccc1` (stereo not given) as the compound, how does the Potency read?
Answer: inactive

Question: For `CCCCCCCCO`, which Potency is on record?
Answer: inactive

Question: For `CC(O)CNCC(C)O` (stereo not given), which Potency is on record?
Answer: inactive

Question: Which Potency does the source give for `C[Si](C)(C)N[Si](C)(C)C` here?
Answer: inactive

Question: With `CC1(C)[C@@H](O[C@H]2O[C@H](C(=O)O)[C@@H](O)[C@H](O)[C@H]2O[C@@H]2O[C@H](C(=O)O)[C@@H](O)[C@H](O)[C@H]2O)CC[C@]2(C)[C@H]3C(=O)C=C4[C@@H]5C[C@@](C)(C(=O)O)CC[C@]5(C)CC[C@@]4(C)[C@]3(C)CC[C@@H]12` as the compound, how does the Potency read?
Answer: inactive

Question: Which Potency does the source give for `NCCNCCNCCN` here?
Answer: inactive

Question: With `COC(=O)/C=C\C(=O)OC` as the compound, how does the Potency read?
Answer: inactive

Question: Which Potency does the source give for `c1cnc2c(c1)ccc1cccnc12` here?
Answer: inactive

Question: With `N#CCC(=O)O` as the compound, how does the Potency read?
Answer: inactive

Question: For `OCc1ccc(Cl)cc1Cl`, which Potency is on record?
Answer: inactive

Question: For `O=C1O[C@H]([C@H](O)CO)C(O)=C1O`, which Potency is on record?
Answer: inactive

Question: For `O=C(Cl)c1ccc(C(=O)Cl)cc1`, which Potency is on record?
Answer: inactive

Question: For `CC(=O)C(C)C`, which Potency is on record?
Answer: inactive

Question: With `O=C1C(N(CO)C(=O)NCO)N(CO)C(=O)N1CO` (stereo not given) as the compound, how does the Potency read?
Answer: inactive

Question: With `Nc1cccc(C(F)(F)F)c1` as the compound, how does the Potency read?
Answer: inactive

Question: With `O=C(O)Cc1c[nH]c2ccccc12` as the compound, how does the Potency read?
Answer: inactive

Question: Which Potency does the source give for `CCCCCCCCC(=O)O` here?
Answer: inactive

Question: With `CCCCCCCCCCCC(=O)N(C)CC(=O)O` as the compound, how does the Potency read?
Answer: inactive

Question: With `O=C(O)C1=NN(c2ccc(S(=O)(=O)O)cc2)C(=O)C1` as the compound, how does the Potency read?
Answer: inactive

Question: With `Cc1ccccc1Cl` as the compound, how does the Potency read?
Answer: inactive

Question: Which Potency does the source give for `CC(=O)Nc1ccc(CC(=O)O)cc1` here?
Answer: inactive

Question: Which Potency does the source give for `CC(=O)OC(C)(C)C1CC=C(C)CC1` (stereo not given) here?
Answer: inactive
